# Measurements taken from PubChem BioAssay (EPA / NIEHS).
# Calls of active or inactive are those of the source. The calls were made as follows: active = hit-call score of the fitted dose curve at least 0.9, where 1 is the maximum; inactive = score below 0.9.
# Assay: ATG_M_61_CIS: Attagene CIS-FACTORIAL HepG2 Assay for M61 Transcription Factor (Internal Marker) (AID 2282937)
# Settings: HepG2 Attagene CIS-FACTORIAL M61 internal marker reporter; actives raise or lower the signal
# Procedure: ATG_CIS is a cell-based, multiplexed-readout assay that uses HepG2, a human liver cell line, with measurements taken at 24 hours after chemical dosing in a 24-well plate.ATG_M_61_CIS is one of 52 assay component(s) measured or calculated from the ATG_CIS assay. It is designed to make measurements of mRNA induction, a form of inducible reporter, as detected with fluorescence intensity signals by Reverse transcription polymerase chain reaction (RT-PCR) and Capillary electrophoresis technology.Data from the assay component ATG_M_61_CIS was analyzed into 1 assay endpoint. This assay endpoint, ATG_M_61_CIS, was analyzed with bidirectional fitting relative to DMSO as the negative control and baseline of activity. Using a type of inducible reporter, measures of mRNA for gain or loss-of-signal activity can be used to understand the background control at the transcription factor-level as they relate to the gene . Furthermore, this assay endpoint can be referred to as a secondary readout, because this assay has produced multiple assay endpoints where this one serves a background control function. To generalize the intended target to other relatable targets, this assay endpoint is annotated to the background measurement intended target family, where the subfamily is internal marker.
# Human liver HepG2 cells are transiently transfected with multiple reporter transcription units (MRTUs) in 6-well plates using FuGene 6 reagent (Roche; 3 ml FuGene/1 mg DNA). The MRTU constructs are regulated by a cis-regulating element (promoter). […] A major difference between the CIS and TRANS system is that in CIS activities of endogenous TFs are measured, whereas the TRANS assay evaluates changes in activities of exogenous, chimeric NR-Gal4 proteins. […] At the end of 24 hour incubation, total RNA was isolated using TriZol reagent (Invitrogen). The isolated RNA is then reverse-transcribed using oligo(dT) primer and Mo-MLV reverse transcriptase (Invitrogen) with DNAse I (Ambion) treatment for 30 min. The one-tenth of the produced cDNA was amplified by PCR using Taq DNA polymerase (Invitrogen) and two reporter sequence-specific primers. The PCR products were fluorescently labeled by primer extension with 6-arboxyfluorescein (6-FAM) 5'-labeled reporter sequence-specific primer (2 min at 95 C, 20 s at 68 C and 10 min at 72 C) and these products were digested with 5U of HpaI (New England Biolabs) for 2h at 37 C. The fragments were purified using Qiaquick PCR columns (Qiagen), analyzed on an ABI 3130xL genetic analyzer (Applied Biosystems) with peak positions identified by using a set of X-rhodamine (ROX)-labeled MapMarker1000 molecular weight standards (BioVentures). The raw capillary electrophoresis data was processed using Attagraph software (Attagene).
row,Structure (SMILES),outcome
1,Cc1[nH]cnc1C[C@H]1CCc2c(C)c3ccccc3n2C1=O,inactive
2,O=C(O)c1cccc(N(Cc2cccnc2)c2ccc(OC(F)F)c(OC(F)F)c2)c1,inactive
3,COc1ccc2sc(C(=O)Nc3nnn[nH]3)c(OC(C)C)c2c1,inactive
4,Cc1ccc(O)cc1,inactive
5,CC[C@H]1CC[C@H](NCc2cc3c(cc2OC)[C@H]2C[C@H]2C(=O)N3C)[C@H](c2ccccc2)N1,inactive
6,Cn1cnc([N+](=O)[O-])c1Sc1ncnc2nc[nH]c12,inactive
7,Oc1ccc2c(c1)-c1ccccc1C2,inactive
8,COCCOCCOCCOC,inactive
9,O=C(O)c1cc(N=Nc2ccc(S(=O)(=O)Nc3ccccn3)cc2)ccc1O,inactive
10,CN(C)c1ccc(Cc2ccc(N(C)C)cc2)cc1,inactive
11,Cc1ccc(C)c(O)c1,inactive
12,CC1=CC(=O)CC(C)(C)C1,inactive
13,CC(C)CC(C)(O)C#CC(C)(O)CC(C)C (stereo not given),inactive
14,Nc1cccc(N)c1,inactive
15,COC(=O)c1ccccc1O,inactive
16,CCCCCCc1ccc(O)cc1O,inactive
17,C1N2CN3CN1CN(C2)C3,inactive
18,O=C(NS(=O)(=O)/C=C/c1ccccc1)c1ccc(F)cc1Cl,inactive
19,O=C1OC(=O)C2C3C=CC(C3)C12 (stereo not given),inactive
20,CCOC(=O)CC(CC(=O)OCC)(OC(C)=O)C(=O)OCC,inactive

row,Structure (SMILES),outcome
1,CC[C@H](C)C(=O)O[C@H]1C[C@@H](C)C=C2C=C[C@H](C)[C@H](CC[C@@H]3C[C@@H](O)CC(=O)O3)[C@H]21,inactive
2,COc1cccc(-c2ccc(/C=C\CN3CCCCCC3)cc2Cl)c1,inactive
3,O=C(OC[C@H]1O[C@@H](OC(=O)c2cc(O)c(O)c(OC(=O)c3cc(O)c(O)c(O)c3)c2)[C@H](OC(=O)c2cc(O)c(O)c(OC(=O)c3cc(O)c(O)c(O)c3)c2)[C@@H](OC(=O)c2cc(O)c(O)c(OC(=O)c3cc(O)c(O)c(O)c3)c2)[C@@H]1OC(=O)c1cc(O)c(O)c(OC(=O)c2cc(O)c(O)c(O)c2)c1)c1cc(O)c(O)c(OC(=O)c2cc(O)c(O)c(O)c2)c1,inactive
4,CC(C)=CCC/C(C)=C/CO,inactive
5,O=C(O)CC(O)C(=O)O (stereo not given),inactive
6,CCOc1cccc(-n2cc(C(=O)N3CCN(c4cc(C(=O)O)c5ccccc5c4)CC3)nc2-c2ccc(C)cc2)c1,inactive
7,CN(C)c1ccc(N=NS(=O)(=O)O)cc1,inactive
8,CC(=O)OC[C@H]1O[C@@](COC(C)=O)(O[C@H]2O[C@H](COC(C)=O)[C@@H](OC(C)=O)[C@H](OC(C)=O)[C@H]2OC(C)=O)[C@@H](OC(C)=O)[C@@H]1OC(C)=O,inactive
9,CCCN(C1CCN(C(=O)C2CCNCC2)CC1)[C@@H]1CCc2ccc(OC)cc2C1,inactive
10,CCCCC(CC)COC(=O)c1ccc(C(=O)OCC(CC)CCCC)cc1 (stereo not given),inactive
11,CCOCCOCCOCCO,inactive
12,CC(=O)OCCC(C)C,inactive
13,CC/C(=C\C(=N/O)C(N)=O)C(C)[N+](=O)[O-] (stereo not given),inactive
14,CCCC(=O)OCC,inactive
15,CCOC(=O)COc1ccc2c(c1)CC(NCC(O)c1cccc(Cl)c1)CC2 (stereo not given),inactive
16,Cc1ccc(S(=O)(=O)O)cc1C,inactive
17,COc1ccc(-n2nc(C(F)F)cc2-c2ccc(S(C)=O)cc2)cc1 (stereo not given),inactive
18,COC(=O)c1c(Cl)c(Cl)c(C(=O)OC)c(Cl)c1Cl,inactive
19,CC(C)CCCCCCCOC(=O)CCCCC(=O)OCCCCCCCC(C)C,inactive
20,CCC(C)(C)C(=O)O[C@H]1C[C@@H](C)C=C2C=C[C@H](C)[C@H](CC[C@@H]3C[C@@H](O)CC(=O)O3)[C@H]21,inactive
